# The panel holds about 83,000 compounds, 20% with a hit somewhere; the sample as a whole holds those more often.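 Step 1: grow cells in 96-well plates. Step 2: add test compound at a single concentration. Step 3: incubate 48 h. Step 4: record percent growth.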 A number with no mark means an inactive call. Activity calls are given as the source filed them. How the source made its calls: active means growth percent below 10; inactive means the rest.
# System: NCI-H460 lung
# Experiment: NCI-60 one-dose screen, 48 h (100 = growth as untreated, 0 = no growth, -100 = all killed)
# Settings: 10 µM unless noted
row,SMILES,growth
1,COc1cc(/C=C/C(=O)c2ccc(NC(=O)COc3cccc4cccnc34)cc2)cc(OC)c1OC,72.5%
2,O=C(Nc1cccc(Cl)c1)Nc1nc2ccc([N+](=O)[O-])cc2s1,2.75% (active)
3,O=C(NNc1nc2cc(F)cc(F)c2n2cccc12)c1ccncn1,7.43% (active)
4,C[C@H]1[C@H](C)CC[C@]2(COC(=O)c3cccnc3)CC[C@]3(C)C(=CC[C@@H]4[C@@]5(C)CCCNC(C)(C)[C@@H]5CC[C@]43C)[C@H]12,65.1%
5,CN1CCN(c2ccc(NC(=O)Nc3ccc4c(ccn4-c4cccc(C(N)=O)n4)c3)cc2C(F)(F)F)CC1,87.2%
6,COc1ccc(OC)c([C@H]2c3[nH]c4ccccc4c3C[C@H]3C(=O)N(CCCCCCC(=O)NO)CC(=O)N23)c1,87.1%
7,CS(=O)c1nccc(-c2c(-c3ccc(F)c(OCc4ccccc4)c3)nc3sccn23)n1 (stereo not drawn),19.1%
8,CC(=O)NC(C)(C)C(=O)N1CCC[C@H]1C(=O)NC(C)(C)C(=O)N[C@@H](C)C(=O)NC(C)(C)C(=O)N[C@@H](C)C(=O)N[C@@H](CCC(N)=O)C(=O)NC(C)(C)C(=O)N[C@H](C(=O)NC(C)(C)C(=O)NCC(=O)N[C@@H](CC(C)C)C(=O)NC(C)(C)C(=O)N1CCC[C@H]1C(=O)N[C@H](C(=O)NC(C)(C)C(=O)NC(C)(C)C(=O)N[C@@H](CCC(N)=O)C(=O)N[C@@H](CCC(N)=O)C(=O)N[C@H](CO)Cc1ccccc1)C(C)C)C(C)C,74.1% [4.25 µM]

# Reference: PubChem BioAssay (NCI)
